Results: PubChem BioAssay (NCI)
The panel holds about 83,000 compounds, 20% with a hit somewhere; the sample as a whole holds those more often.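 Activity criterion: percent growth below 10, measured after cells in 96-well plates were exposed to a single compound concentration for 48 hours.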 Values without a mark were called inactive. Active and inactive are the calls of the source.

tested on: OVCAR-5 ovarian; test: NCI-60 one-dose screen, 48 h (100 = growth as untreated, 0 = no growth, -100 = all killed); settings: 10 µM unless noted

Structure (SMILES)	growth
Cc1ccc(S(=O)(=O)c2nc(S(=O)(=O)c3ccc(C)cc3)c(N3CCC(O)CC3)s2)cc1	104%
Cc1sc2c(c1C)C(c1ccc(Cl)cc1)=N[C@@H](CC(=O)NCCCCCNC(=O)COc1ccc(C3CCC(=O)NC3=O)cc1)c1nnc(C)n1-2 (some centres not stated)	27.8%
COc1ccc2c(c1)C(=N/N=C(\C)c1ccc(OC)c(S(N)(=O)=O)c1)C(=O)N2	99.8%
COc1cc2oc(-c3cccc(C(=O)Nc4ccc(Cl)cc4)c3)cc(=O)c2c(OCCNC(=O)[C@H](CCC(=O)OC(C)(C)C)NC(=O)OC(C)(C)C)c1OC	107%
COc1ccc(-c2nc3cc(C)ccc3n2CC(=O)N=Nc2c(O)[nH]c3ccc(Cl)cc23)cc1	3.51% (active)
C=CC[N+](C)(C)CCn1c2ccccc2c2nc3cc(C)c(C)cc3nc21	111%
O=C(c1ccc(OCCN2CCOCC2)cc1)C1[C@H](c2ccc(Cl)cc2)[C@@H](c2ccccc2)NC12C(=O)Nc1ccc(Br)cc12 (some centres not stated)	41.3%
N#Cc1c(-c2ccc(Br)cc2)nc2n[nH]c(-c3ccc(Br)cc3)c2c1-c1ccc(F)cc1	98.1%
Cc1ccccc1[C@H]1C(C(=O)c2ccc(Cl)cc2)C2(N[C@@H]1c1ccccc1)C(=O)Nc1ccc(Cl)cc12 (some centres not stated)	-55.8% (active)
COc1cc(C2CC(c3cc(OC)c(OC)c(OC)c3)=NN2C(C)=O)ccc1OCc1ccccc1 (configuration not stated)	59.8%
Cc1cccc(NC(=O)[C@]23CCC(C)(C)CC2C2=CCC4[C@@]5(C)C[C@@H](O)[C@H](O)[C@@](C)(CO)C5CC[C@@]4(C)[C@]2(C)CC3)c1 (some centres not stated)	-28.9% (active)
CC12CC[C@@H]3[C@]4(C)COC(c5cn[nH]c5-c5ccc(Cl)cc5)O[C@@H]4CC[C@@]3(C)[C@@H]1CC(C1=CCOC1=O)O2 (some centres not stated)	62.3%
S=c1c2ccccc2nc2n1CCc1c-2[nH]c2ccccc12	86.8%
CCCCSc1nc(NCCc2c[nH]c3ccccc23)c(C#N)c(-c2ccccc2)n1	82.7%
CC(C)c1sc(NC(=O)c2cc(NC(=O)c3cc(NC(=O)c4cscn4)cn3C)cn2C)nc1C(=O)NCCCN(C)C	10.5%
CC(=O)Nc1ccc(-n2cnc3ccc(-c4ccc(O)cc4)cc32)cc1	72.2%
Cc1ccc(NCC(=O)Cn2cc(COc3ccc(C=Nc4cnc5ccccc5c4)cc3)nn2)cc1	107%
Cc1ccc([C@H]2C(C(=O)c3ccc(Cl)cc3)C3(N[C@@H]2c2ccccc2)C(=O)Nc2ccc(Br)cc23)cc1 (some centres not stated)	73.2%
Cn1cc(-c2nnc(N)nc2-c2c[nH]c3ccc(Br)cc23)c2cc(Br)cnc21	73.8%

Structure (SMILES)	growth
O=C(c1ccccc1)c1ccc2nc(-c3ccc(F)cc3)[nH]c2c1	41.5%
COc1ccc(-c2nc(SCC(C)C)nc(NCCc3c[nH]c4ccccc34)c2C#N)cc1	81.5%
S=C(Nc1ccccc1)Nc1ccc(OCc2nc3ccccc3[nH]2)cc1	66.3%
O=C(/C=C/Nc1ccc(Cl)cc1)c1ccc2c(c1)Nc1ccccc1S2	83.4%
COc1ccc(C(=O)/C=C/c2ccc(OCc3ccc(F)cc3)c(OC)c2)cc1OC	1.16% (active)
COc1c(F)ccc(C(=O)Nc2ccc3nc(NC(=O)C4CCCN(S(=O)(=O)c5cccc(C(F)(F)F)c5)C4)sc3c2)c1F (configuration not stated)	101%
Cn1cc(-c2cc(N)n3nc(-c4c[nH]c5ccccc45)cc3n2)c2cccnc21	30.2%
Cc1ccc(C(=O)CSc2nc3ccc(C)cc3c(=O)n2-c2ccc(F)cc2)cc1	84.8%
O=C(NNc1ccccc1)n1c(=O)c2ccccc2c(=O)n1-c1ccccc1	96.1%
Cc1nc(Nc2ccccn2)sc1C(=O)CC(SCC(=O)Nc1ccc(Cl)cc1)c1ccccc1F (configuration not stated)	-41.2% (active)
O=c1onc(-c2cc3ccccc3nc2Cl)n1-c1cccc2ccccc12	94.8%
N#Cc1c(-c2cccc(Cl)c2Cl)cc(-c2c[nH]c3ccccc23)[nH]c1=O	83.9%
CC(=O)OC[C@@]1(C)C2CC[C@]3(C)C(CC=C4C5CC(C)(C)CC[C@]5(C(=O)Nc5ccc(Br)cc5)CC[C@]43C)[C@@]2(C)C[C@@H](OC(C)=O)[C@@H]1OC(C)=O (some centres not stated)	92.8%
Cc1cc(C)cc(NC(=O)Cn2cc(COn3nnc4ccccc43)nn2)c1	102%
CC(=O)Nc1cccc(Nc2nc(NCc3ccccc3)c3ccccc3n2)c1	-98.4% (active)
Clc1cccc(Cl)c1/C=C/c1cc(/C=C/c2ccc(Br)cc2)c2ccccc2n1	97.4%
Cn1cc(-c2cc3nc(-c4cn(C)c5ncc(Br)cc45)cc(N)n3n2)c2ccccc21	-49.5% (active)
N#Cc1c(-c2ccccc2Cl)cc(-c2c[nH]c3ccccc23)[nH]c1=O	82.1%
